aSyn 5UTR inh = MLPCN primary screen, SNCA 5' untranslated region | alpha-synuclein 5'UTR reporter, inhibitor activity | inhibition, % (tested at 7.5 µM) | 300,000 tested, 0.82% active | AID 1813, 2009; in the data active = inhibition above about 60%;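 also: H4 neuroglioblastoma cells stably carrying SNCA 5'UTR luciferase fusion; 0% = DMSO wells and 100% = positive control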
HSP90 inh = HSP90 inhibitors, primary screen, cell lysate, luminescence | inhibition, % at 5.6 µM | AID 1789, 2009 | 290,000 tested, 0.91% active | Heat shock protein HSP 90 (rabbit reticulocyte lysate; luciferase refolding) | Rabbit reticulocyte lysate, luciferase refolding luminescence, 3 h;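 active = inhibition above the screen-wide mean plus 3 SD, computed separately per campaign, cut at about 16% in these data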;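 also: 0% = DMSO wells and 100% = 60 µM geldanamycin wells; inhibitors lower the luminescence because luciferase stays unfolded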
HIF-2a inh = HIF-2a reporter inhibitors, primary screen, luminescence, 786-0 RCC cells; 786-0 RCC cells HIF-2a reporter, luciferase luminescence, overnight; inhibition, % at 18.8 µM; 360,000 tested, 0.72% active;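 active = inhibition of the luminescence signal of 40% or more relative to plate controls, in a single-dose primary screen at 18.75 µM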
C8 TRAIL sens = viability loss with TRAIL in NB7+C8 cells, primary screen, TRAIL sensitizer project, cell-based, ATPlite luminescence; inhibition (viability loss, TRAIL sensitization), % at 10 µM; 360,000 tested, 1% active;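 active = compounds causing at least 50% loss of cell viability in the single-dose screen, relative to plate controls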
TWEAK-Fn14 inh = inhibitors of TWEAK-Fn14 signaling, primary screen, luciferase reporter cells, uHTS; TWEAK-stimulated Fn14 reporter cells, luciferase luminescence, 8 h; inhibition, % at 10 µM; 360,000 tested, 2% active; AID 1159606, 2016; in the data active = inhibition above about 50%
TROY signal inh = inhibitors of TROY-driven NF-kB signaling, primary screen, Q293 LMP1-TROYcd cells, NF-kB luciferase, uHTS. Q293 LMP1-TROYcd NF-kB luciferase reporter, 4 h. inhibition, % at 10 µM. AID 1347056, 2019. 360,000 tested, 0.98% active;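 active = compounds whose plate-normalised and pattern-corrected inhibition of the luciferase reporter signal at the single screening dose is 50% or more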
* hit, by the source's call; . = not tested or not shown. Only some compounds are listed: those with a hit (about 3.9% of all), similar ones and a draw of the others.

SMILES	aSyn 5UTR inh	HSP90 inh	HIF-2a inh	C8 TRAIL sens	TWEAK-Fn14 inh	TROY signal inh
CCCCCCn1cc(CN2CC(N3CCCC3)CS2(=O)=O)nn1 (configuration not stated)	.	.	9	-5	0	-1
NS(=O)(=O)c1ccc2nc(NC(=O)Nc3ccccc3F)sc2c1	-50	4	-236	14	51*	8
O=S(=O)(c1ccc(Br)cc1)c1cnc2ccccc2n1	-20	5	27	-3	55*	28
CN(C(=O)C1CCCN1S(=O)(=O)c1ccc(Cl)cc1)c1ccccc1 (configuration not stated)	.	.	8	3	7	14
CSc1ccc(/C=N/NC(=O)c2cccc(O)c2)cc1	-167	6	-203	74*	18	-38
CSc1ccc(CN2CCC2(C)C(=O)Nc2cccc(Oc3ccccc3)c2)cc1 (configuration not stated)	.	.	13	5	-1	0
COc1ccc(CNc2nc3ccccc3s2)cc1OC	-141	-4	-231	2	-14	-33
c1ccc(-c2cc3cc4c(cc3cn2)OCO4)cc1	.	.	-187	51*	28	-33
NC(=NCCCCCCN=C(N)/N=C(\N)Nc1ccc(Cl)cc1)/N=C(\N)Nc1ccc(Cl)cc1	96*	7	24	39	46	28
O=S(=O)(Nc1ccc2c(c1)OCCO2)c1ccc(F)c(F)c1	9	0	21	-3	20	0
CCC(CO)Oc1cc(NCc2ccccc2)c2ncn(C(C)C)c2c1 (configuration not stated)	.	.	5	19	-3	-32
CCN(Cc1ccc2c(c1)OCO2)C(=O)CSc1nc(C)nc2sc(C)c(C)c12	.	.	15	0	13	57*
NC(=O)C1CCN(C2=C(Cl)C(=O)c3ccccc3C2=O)CC1	-24	3	94*	37	7	-7
O=C(Nc1ccc(F)cc1)Nc1ccc2c(c1)CCC2	-120	-4	-218	27	-23	-44
CCOC(=O)c1sc2nc(C)nc(NCCc3ccccn3)c2c1C	21	1	-18	-14	11	7
CN1CCN(C2Cc3cc(F)ccc3Sc3ccc(Cl)cc32)CC1 (configuration not stated)	10	.	19	20	2	-6
CC(C)(C)c1ccc2c(c1)C(=O)c1ccccc1C2=O	-29	-3	-183	56*	41	52*
COc1ccc(S(=O)(=O)N(Cc2ccccc2)c2ccccc2C(=O)N2CCOCC2)cc1	-20	1	2	13	94*	5
COc1cc(C(=O)Nc2nc3ccccc3[nH]2)ccc1OC(F)F	-233	-1	-290	48*	26	-7
CCOC(=O)[C@]12CCCC=C1N(Cc1cccc3ccccc13)C(=O)[C@H](CC(=O)NCCc1ccccc1OC)C2	.	.	-23	11	18	22
COC1OC(O)C(NC(=O)C(F)(F)F)CC1O (configuration not stated)	.	.	6	0	11	5
COC(=O)[C@]12CCCCC=C1N(Cc1ccccc1)C(=O)[C@H](CC(=O)NCC13CC4CC(CC(C4)C1)C3)C2	.	.	6	-3	20	10
COc1ccccc1CNC(=O)Nc1nc(C(N)Cc2ccc(Cl)cc2)cs1 (configuration not stated)	.	.	1	34	18	6
CCCCc1ccc(S(=O)(=O)NC(=O)C2(C)CCN2C(=O)CC2CC2)cc1 (configuration not stated)	.	.	21	-6	-9	-6
NC(COCc1ccccc1)c1csc(Nc2ccc(C(=O)c3ccccc3)cc2)n1 (configuration not stated)	.	.	-28	35	39	36
SMILES	aSyn 5UTR inh	HSP90 inh	HIF-2a inh	C8 TRAIL sens	TWEAK-Fn14 inh	TROY signal inh
CCCc1ccc2c(C(F)(F)F)cc(C(F)(F)F)cc2n1	.	.	4	-8	-16	21
COc1cc(O)c(C(C)=O)c2c1C=CC(C)(C)O2	.	.	7	0	3	3
Cc1ccc2c(c1)c(C1=c3ccccc3=NC1=O)c(O)n2C	-10	-1	42*	5	29	28
C/C(=N\NC(=O)c1ccc(Cl)cc1)c1cccs1	-20	3	-64	75*	41	-49
c1ccc(N=C2SCCCS2)cc1	.	.	-29	-13	0	-5
O=C(O)CCC(NC(=O)c1ccc(Cl)cc1)C(=O)O (configuration not stated)	3	-1	6	1	2	-5
COc1ccc(Cc2c(-c3ccc(F)cc3)nc3c(C)cc(Br)cn23)c(C)c1	.	.	2	0	13	-1
COc1ccc(-c2noc(CCCCC(=O)N3CCN(c4cc(C)ccc4C)CC3)n2)cc1	.	.	13	19	64*	44
Cc1c(O)ccc2c(-c3ccccc3)cc(=O)oc12	1	3	6	10	44	45
COc1ccc(S(=O)(=O)NCc2ccccn2)cc1C	.	.	0	-12	-4	5
O=C(O)Cn1ccc2cc(S(=O)(=O)N3CCCCC3)ccc21	.	.	8	4	14	-6
Cc1cccc2sc(NNC(=O)c3ccc(S(=O)(=O)N4CCc5ccccc5C4)cc3)nc12	67*	5	30	15	44	29
O=C1C(Cl)=C(NCCCN2CCOCC2)C(=O)c2ccccc21	.	.	49*	83*	0	-51
COc1c(S(=O)(=O)N2CCCCC2)ccc2c(S(=O)(=O)N3CCCCC3)cccc12	.	-2	9	12	64*	43
COCCCNC(=O)Cn1cnc(C(=O)Nc2ccc(C)c(C)c2)n1	.	.	-74	10	-16	-18
COc1ccc(NC(=O)COC(=O)c2c3c(nc4ccccc24)CCCC3)cc1Cl	-36	4	-70	25	65*	53*
C[C@H](CO)N1C[C@H](C)[C@H](CN(C)S(=O)(=O)c2ccc(F)cc2)OCc2cnnn2CCCC1=O	.	.	17	-6	102*	7
CC(C)CC(NC(=O)C1CCC(C)CC1)C(=O)Nc1ccc2c(c1)OCCO2 (configuration not stated)	-62	9	-28	-1	68*	31

Screens (PubChem)
